Experimental data: PubChem BioAssay (NCATS)
Results filed as inconclusive are left out. Unmarked numbers belong to inactive results. Activity calls are given as the source filed them. Calls follow the shape of the dose curve; as a rule, active = well fitted activation curve with a large enough effect; inconclusive = small, poorly fitted or top-dose-only effect; inactive = no such curve, though single readings can be large or run the other way.

target: Cellular tumor antigen p53 (Homo sapiens) (UniProt P04637); test: Primary qHTS for small molecule compounds that upregulate eGFP-tagged delta133p53alpha (in N-terminal) cells. (AID 2060322); conditions: NCI-H358 eGFP-delta133p53alpha fluorescence, 24 h; activation: active compounds read high; also: nearly all actives have a fitted effect of over 75% in size;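 as to activation: cells pre-induced with doxycycline then dosed without doxycycline; series mostly up to about 56 µM; 0% = DMSO vehicle and 100% = reference activator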
Sequence (P04637 whole entry, looked up): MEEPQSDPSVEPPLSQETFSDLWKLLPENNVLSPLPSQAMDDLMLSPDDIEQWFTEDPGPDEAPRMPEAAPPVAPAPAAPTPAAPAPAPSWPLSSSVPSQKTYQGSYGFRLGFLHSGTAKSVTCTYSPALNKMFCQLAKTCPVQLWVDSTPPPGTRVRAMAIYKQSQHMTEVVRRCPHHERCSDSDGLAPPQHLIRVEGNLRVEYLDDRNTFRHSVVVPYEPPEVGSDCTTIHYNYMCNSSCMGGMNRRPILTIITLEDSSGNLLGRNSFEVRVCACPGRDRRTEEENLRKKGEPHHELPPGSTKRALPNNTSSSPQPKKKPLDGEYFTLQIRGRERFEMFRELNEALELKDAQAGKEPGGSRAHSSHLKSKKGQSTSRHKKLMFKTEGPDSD
Summary of the method: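 NCI-H358 cells pre-induced 24 h with 10 ng/ml doxycycline for eGFP-delta133p53alpha, plated dox-free and exposed 24 h at 37C to titrated compounds. Fixed, Hoechst-stained; gated GFP peak intensity by laser scanning cytometry, normalized to DMSO (0%) and 57.5 uM 5-azacytidine (100%).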
Potency is read from the fitted curve at half-maximal effect.

SMILES | activation | Potency
CCN(CCCCOC(=O)c1ccc(OC)c(OC)c1)C(C)Cc1ccc(OC)cc1 (centres undefined) | -6.69% | 
C[C@@H]1[C@H](C)CC[C@]2(C(=O)O)CC[C@]3(C)C(=CC[C@@H]4[C@@]5(C)CC[C@H](O)C(C)(C)[C@H]5CC[C@]43C)[C@@H]12 | -12.8% | 
CCN(CC)CCOC(=O)C(Cc1cccc2ccccc12)CC1CCCO1 (centres undefined) | -0.837% | 
CN(C)C(=S)SC(=S)N(C)C |  | 21.9 µM (active)
CN(C)CCN(Cc1ccccc1)c1ccccn1 | 24.3% | 
COc1cc(N)c(Cl)cc1C(=O)NC1CCN(Cc2ccccc2)CC1 | 17.6% | 
Nc1ncnc2nc[nH]c12 | 18.4% | 
CC1(c2ccccc2)OC(C(=O)O)=CC1=O (centres undefined) | 26.8% | 
CC(=O)N(CC(=O)N(C)C)c1ccccc1 | -7.53% | 
